Many of the other results were omitted from the sample, so hits are more common in it than they were.
Anaer choline gr = blocks anaerobic gram-negative growth on choline | Gram-negative bacterium anaerobic choline minimal medium, absorbance growth; active compounds read low | calls only | 55,000 tested, 0.2% active | AID 1963822; call rule not given here
Starred values were filed as active, the others as inactive; i = inactive; + = active, no number; ! = repeats disagree.

SMILES	Anaer choline gr
Cc1noc2ncnc(NC(C)C)c12	i
O=C(NC1CCCCC1)c1ccc2cn[nH]c2c1	i
Cc1nc(-c2csc(S(=O)(=O)N3CCCC(C(=O)NCCN4CCOCC4)C3)c2)no1 (configuration not stated)	i
CCn1c(CN(c2ccc(F)cc2)S(C)(=O)=O)nnc1SCC(=O)c1ccc(Cl)cc1	i
Cc1onc(-c2c(F)cccc2Cl)c1C(=O)N[C@@H]1C(=O)N2C(C(=O)O)C(C)(C)S[C@H]12 (some centres not stated)	i
Cc1ccc(Cl)cc1NS(=O)(=O)c1cc(-c2nc(C(C)(C)C)cs2)cs1	i
CCSc1nc2ccc(NS(=O)(=O)c3ccc(CC)cc3)cc2s1	i
Cc1ccc(-c2noc3ncnc(N4CCC(C(=O)N(C)c5cc(C)ccc5C)CC4)c23)cc1	i
CCN1CCCn2nc(C3CCN(C(=O)c4sccc4C)CC3)cc2C1=O	i
Cc1cccc(N2CCN(c3ccc(NC(=O)c4ccccc4Cl)c(C(=O)O)c3)CC2)c1C	i
CCc1ccc(NC(=O)N2CC=C(c3c[nH]c4ccccc34)CC2)cc1	i
CC/C=C\C/C=C\C/C=C\C/C=C\C/C=C\CCCCCC(=O)O	i
CCn1ccc2cc(S(=O)(=O)N3CCCC(C(=O)NC)C3)ccc21 (configuration not stated)	i
CC(C)N1CCc2c(sc(NC(=O)C3CC3)c2-c2nc3ccccc3s2)C1	+
c1nc2c(c(N3CCC(N4CCCCC4)CC3)n1)CCC2	+
Cc1nn(-c2cc(N(C)C)ncn2)c(C)c1CCC(=O)N1CCCCC1	i
O=C(COc1ccccc1)Nc1cc(-c2cccc(Br)c2)nn1-c1ccccc1	i
Oc1ccc(C2NCCc3c2[nH]c2ccc(Cl)cc32)cc1O (configuration not stated)	i
Cc1ccc(CN2CCCC2c2c(C)noc2C)cc1 (configuration not stated)	i
Cc1ccc(-c2[nH]nc3c2C(C(=O)c2ccc(Br)cc2)CC(=O)N3)cc1 (configuration not stated)	i
CO/N=C(\C(=O)N[C@@H]1C(=O)N2C(C(=O)[O-])=C(C[N+]3(C)CCCC3)CS[C@H]12)c1csc(N)n1	+
O=c1[nH]c(SCc2ccc(F)cc2Cl)nc2c1CN(Cc1ccc(F)cc1)CC2	i
CC(C)c1nnc(-c2ccc(S(=O)(=O)NC3CCCC3)o2)o1	+
C=CCNC(=O)C1CCCN(Cc2noc(-c3ccc(C)cc3)n2)C1 (configuration not stated)	i
COc1ccccc1N1CCN(c2ccc(C(=O)N3CCc4ccccc43)nn2)CC1	i
SMILES	Anaer choline gr
Oc1ccc(C2NCCc3c2[nH]c2ccc(Cl)cc32)cc1 (configuration not stated)	+
CCc1cc(Cl)c(OC)c(C(=O)NC[C@@H]2CCCN2CC)c1O	+!
Cc1ccc(Cl)cc1NC(=O)CN1CCCN(Cc2ccccc2Cl)S1(=O)=O	i
Cc1noc(C(=O)N2CCCCC2C)c1Cl (configuration not stated)	i
Cc1onc(-c2ccccc2Cl)c1C(=O)N[C@@H]1C(=O)N2[C@@H]1SC(C)(C)[C@@H]2C(=O)O	+
CCC(Sc1nc2ncccc2[nH]1)C(=O)Nc1ccc(Br)cc1 (configuration not stated)	i
CCCCC/C=C\CC1OC1C/C=C\C/C=C\CCCC(=O)O (configuration not stated)	i
CC(C)CCNC(=O)CSc1nc(-c2ccccc2)no1	i
CCCCCCCCCCC/C=C\C/C=C\CCCC(=O)O	+
O=S(=O)(Nc1ccc(-c2ccc(N3CCOCC3)nn2)cc1)c1cc(F)ccc1F	i
CC/C=C\C/C=C\C/C=C\C/C=C\C/C=C\CCCC(=O)O	+
CCOc1ccc(NC(=O)C(C)Sc2nc3c(c(=O)[nH]2)CCCC3)cc1 (configuration not stated)	i
Cc1oc2ncnc(N3CCCCC3)c2c1C(=O)Nc1cccc(Cl)c1	i
CSc1ccc2c(c1)N(CCC1CCCCN1C)c1ccccc1S2 (configuration not stated)	i
O=C(O)CCC/C=C/C[C@@H]1[C@@H](/C=C/[C@@H](O)COc2cccc(C(F)(F)F)c2)[C@H](O)C[C@@H]1O	i
CCN(C(=O)c1c(C)oc2ncnc(N3CCCCC3)c12)c1cc(C)ccc1C	+
C=CCN(Cc1nc(-c2ccc(C)cc2)no1)C(=O)Nc1cccc(Cl)c1	i
Cc1nc(CCNC(=O)[C@H]2CCCN2C(=O)c2ccccc2F)cs1	i
CCSc1ncc(Cl)c(C(=O)N(Cc2ccccc2)C2CCS(=O)(=O)C2)n1 (configuration not stated)	i
O=C(CN1C(=O)C2CCCCN2c2ccc(C(=O)N3CCCC3)cc21)NCc1ccc(F)cc1Cl (configuration not stated)	i

High-throughput results (PubChem)
